# PubChem BioAssay AID651800 (The Scripps Research Institute Molecular Screening Center, 2012)
# About 1,300 (0.36%) of roughly 360,000 compounds were called active. The list comes from a sample in which actives are over-represented; it also holds similar structures and randomly drawn compounds. A number with no mark means an inactive call. Cut-off read from the data, not from the text of the source: active = inhibition above about 19%; inactive = the rest.
# System: T-cell receptor (TCR)
# Experiment: inhibitors of human TCR-CD3 interaction, primary screen, biochemical, fluorescence, TAMRA-labeled TCR probe (AID 651800);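 note: recombinant mutant TCR 2C K166C tagged with TAMRA read by polarization; 0% = receptor in buffer alone and 100% = receptor with positive control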
# Conditions: at 9.4 µM, hits give high values
row,SMILES,inhibition
1,COc1ccc(NC(=O)c2cn(CCC#N)nc2-c2ccc([N+](=O)[O-])cc2)cc1,6.55%
2,CCCCn1c(O)c(C(CC)=NCc2ccco2)c(=O)[nH]c1=O,-3.64%
3,Cc1ccc(N(C)C(=O)Oc2cccc3ccc(C)nc23)cc1,1.25%
4,CC/C(=N\NC(=O)c1ccccc1O)c1c(O)n(Cc2ccccc2)c(=O)[nH]c1=O,28.9% (active)
5,CCCCCCN=C(CC)c1c(O)n(CCCC)c(=O)[nH]c1=O,0.66%
